Bioassay records deposited in PubChem BioAssay by National Center for Advancing Translational Sciences (NCATS).
Pf growth 48h – P. falciparum growth inhibition at 48 hours (one generation). P. falciparum luciferase growth in erythrocytes, 48 h. Potency, µM (highest dose often 28.7 µM), for inactives: at the highest dose activity change, negative = inhibition, hits mostly inhibitors. 310,000 tested, 5.9% active; active means well fitted inhibition curve with a large enough effect; inconclusive means small, poorly fitted or top-dose-only effect, or another doubt; inactive means no such curve, though single readings can be large or run the other way; further: on the % scale 0 is the no-effect control and ±100 the full control effect
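Luminescence readout; reporter = integrated firefly luciferase in P. falciparum. RBC culture at 2% hematocrit, 0.1% parasitemia final, 37 C/5% CO2; decreased signal taken as growth inhibition.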
NS1 inh – influenza NS1 inhibition; Potency, µM (top dose mostly 46.1 µM), for the others: top-dose activity, positive = more growth; 270,000 tested, 0.4% active; AID 2326; further: actives are rising curves; nearly all actives have a fitted effect of over 50% in size
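In this qHTS, NS1 from influenza A is expressed in budding yeast, where it slows growth. Cells are switched from glucose to 2% galactose medium (pH 6.0, -URA), treated with compound, and growth recovery is read at OD600.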
SARS PLpro yeast – SARS-CoV PLP inhibition in yeast; Potency, µM (series often up to 32.9 µM), inactives show at the highest dose activity, positive = growth rescue, most hits filed as activators; AID 485353; S. cerevisiae expressing SARS-CoV PLpro, growth rescue; 330,000 tested, 0.19% active; further: 0% is about no effect; nearly all actives have a fitted effect of over 55% in size
Pf growth 96h – P. falciparum growth inhibition at 96 hours; P. falciparum luciferase reporter growth, 96 h; 320,000 tested, 6.9% active; Potency, µM (highest dose often 28.7 µM), without a hit: at the highest dose activity change, negative = inhibition, most hits filed as inhibitors; active means well fitted inhibition curve with a large enough effect; inconclusive means small, poorly fitted or top-dose-only effect, or another doubt; inactive means no such curve, though single readings can be large or run the other way; further: on the % scale 0 is the no-effect control and ±100 the full control effect
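Two-generation exposure (96 h) targets delayed-death phenotype. Reporter parasites carrying integrated firefly luciferase, in red cells at 2% hematocrit and 0.05% parasitemia final, kept at 37 C, 5% CO2; luminescence loss indicates inhibition.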
RE007 growth inh – less growth of the S. pombe RE007 Vpr strain | Potency, µM (top dose mostly 92.2 µM), for inactives: top-dose activity change, negative = less growth, hits mostly inhibitors | 360,000 tested, 0.21% active | S. pombe RE007 Vpr strain, BacTiter-Glo ATP luminescence, 24 h; active means well fitted falling curve with a large enough effect; inconclusive means small, poorly fitted or top-dose-only effect; inactive means no such curve, though single readings can be large or run the other way; further: on the % scale 0 is the no-effect control and ±100 the full control effect; nearly all actives have a fitted effect of over 50% in size
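Fission yeast RE007 carrying one integrated HIV-1 vpr copy, seeded at OD 0.01 in PMG+AL medium with 23 nL pinned compound. Grown 24 h at 30 degrees; viability read by BacTiter-Glo luminescence after 5 min.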
Active calls of the source: *; [ ] = dose if it differs, or a comment. A selection: hits, their analogues and other compounds. The true share with any hit is near 9.5%. Unless noted, the call rests on the fitted dose curve. Potency means the concentration at half of the fitted maximal effect.

How did CC(Sc1nnc(-c2cccs2)n1Cc1ccccc1)C(=O)NCc1ccc2c(c1)OCO2 (configuration not stated) do in these assays?
NS1 inh: -55%; SARS PLpro yeast: 0%; Pf growth 96h: 8.3µM*; RE007 growth inh: -1%

What do the screens show for `Cc1onc(-c2ccccc2Cl)c1C(=O)N1CCCc2ccccc21`?
Pf growth 48h: -28%; NS1 inh: -5%; SARS PLpro yeast: -7%; Pf growth 96h: inconclusive; RE007 growth inh: 0%

Results for Cc1ccnc(NC(=O)Cn2c(=O)oc3ccccc32)c1 ?
Pf growth 48h: 51%; NS1 inh: 13%; SARS PLpro yeast: 2%; Pf growth 96h: 64%; RE007 growth inh: 11%

What do the screens show for `Cc1cccc(N2CCN(C(=O)c3cc(S(=O)(=O)N4CCCC4)cn3C)CC2)c1C`?
Pf growth 48h: 9.3µM*; NS1 inh: -13%; SARS PLpro yeast: -3%; Pf growth 96h: inconclusive; RE007 growth inh: 3%

Results for CCNC(=O)N(C)c1c(CC)nc2ccc(C(=O)N3CCN(C(=O)c4ccco4)CC3)cn12 ?
RE007 growth inh: -15%

Results for CCCN1CCN(C(=O)C(C)n2nc(C)c3sc4ccccc4c3c2=O)CC1 (configuration not stated) ?
Pf growth 48h: -14%; NS1 inh: 0%; SARS PLpro yeast: 15%; Pf growth 96h: 1%; RE007 growth inh: -1%

How did CCCCCC(CC(=O)NO)C(=O)NC(C(=O)N1CCCC1CO)C(C)C (configuration not stated) do in these assays?
Pf growth 48h: 3.3µM*; Pf growth 96h: 2.9µM*; RE007 growth inh: -4%[18.4 µM]

Results for Cc1cc(C(=O)CSc2nnnn2-c2ccccc2)c(C)n1CC1CCCO1 (configuration not stated) ?
Pf growth 48h: 178%; NS1 inh: 2%; SARS PLpro yeast: -1%; Pf growth 96h: -2%; RE007 growth inh: -9%

Results for Cc1ccc(S(=O)(=O)Nc2ccc(-c3cn4ccc(C)cc4n3)cc2)cc1 ?
Pf growth 48h: 1.7µM*; NS1 inh: 20%; SARS PLpro yeast: 0%; Pf growth 96h: -19%; RE007 growth inh: -4%

Results for CC(C)(C)c1ccc(-c2nc(C#N)c(NCCCn3ccnc3)o2)cc1 ?
Pf growth 48h: inconclusive; NS1 inh: 4%; SARS PLpro yeast: -1%; Pf growth 96h: 8.3µM*; RE007 growth inh: 5%

Results for Cc1ccc(CNC(=O)CSCc2cccc(F)c2)cc1 ?
Pf growth 48h: 86%; SARS PLpro yeast: -2%; Pf growth 96h: 0%; RE007 growth inh: -4%

What do the screens show for `c1ccc(C[n+]2cccc3c4ccccc4ccc32)cc1`?
Pf growth 48h: 0.074µM*; NS1 inh: -15%; SARS PLpro yeast: -1%; Pf growth 96h: 11%; RE007 growth inh: inconclusive

How did CC1(C)OC(=O)N(c2ccccn2)C1(C)O (configuration not stated) do in these assays?
Pf growth 48h: 10%; NS1 inh: 5%; SARS PLpro yeast: 0%; Pf growth 96h: -15%; RE007 growth inh: -21%

What do the screens show for `Cc1ccccc1C(=O)NC1CCN(CC(=O)NC2CCCCC2)CC1`?
Pf growth 48h: 5%; NS1 inh: 5%; SARS PLpro yeast: -6%; Pf growth 96h: -9%; RE007 growth inh: 7%

How did CCOc1cc(NC(=O)C2CC2)c(OCC)cc1NC(=O)c1ccccn1 do in these assays?
Pf growth 48h: 15µM*; NS1 inh: -25%; SARS PLpro yeast: 2%; RE007 growth inh: 1%

How did O=C(C[n+]1cc(Br)cc(Br)c1)c1ccccc1 do in these assays?
Pf growth 48h: 13%; NS1 inh: 2%; SARS PLpro yeast: 5%; Pf growth 96h: 0.17µM*; RE007 growth inh: -16%

How did CCOc1ccc(/C=N/Nc2ccc(Cl)nn2)c(O)c1 do in these assays?
Pf growth 48h: 1.3µM*; NS1 inh: 4%; SARS PLpro yeast: -3%; Pf growth 96h: inconclusive; RE007 growth inh: -6%
